Inconclusive results are not listed. Active and inactive are the calls of the source. Calls come from the whole dose curve; as a rule, active = well fitted curve in the direction sought with a large enough effect; inconclusive = small, poorly fitted or top-dose-only effect, or another doubt; inactive = no such curve, though single readings can be large; an effect the other way counts as inactive or inconclusive.
Test system: not listed separately
Experiment: HepG2 viability counterscreen (readout 1: protease activity) against the NCATS DSHEA and TCM libraries (AID 1794841);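 note: cells exposed to compounds for about 24 h before the protease read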
Conditions: qHTS concentration series; series mostly up to 27.3 µM
Description: Assay Development and Screening Technology Laboratory (ADST)
National Center for Advancing Translational Sciences (NCATS), Rockville, MD
National Institute of Health (NIH), Bethesda, Maryland
Dietary Supplements and Natural Products have minor oversight of their safety and efficacy. We assembled a collection of Dietary Supplements and Natural Products (DSNP) as well as Traditional Chinese Medicinal (TCM) Plant extracts, which were screened against an in vitro panel of assays, including a liver cytochrome p450 enzyme panel, CAR/PXR signaling pathways, and P-gp transporter assays, to assess their activity. This pipeline facilitated the interrogation of Natural Product-Drug Interaction (NaPDI) through prominent metabolizing pathways. In addition, we compared the activity profiles of the DSNP/TCM substances with those of an approved drug collection. Many of the approved drugs have well-annotated mechanisms of action (MOA) while the MOAs for most of the DSNP and TCM samples remain unknown. Based on the premise that compounds with similar activity profiles tend to share similar targets or MOA, we clustered the library activity profiles to identify overlap with the NCATS Pharmaceutical Collection to predict the MOAs of the DSNP/TCM substances. Overall, we highlight four significant bioactivity profiles (measured by p-values) as examples of this prediction. In addition, to assess broad cytotoxicity, we employed screening against a HepG2 cell line.
To this end, we profiled both collections for potential CAR and/or PXR activity, employing a previously published 1536-well qHTS assay.
PROTOCOL TABLE (as described by Inglese J, Shamu CE and Guy RK. 2007)
SEQUENCE No. (e.g., 1, 2, 3, etc.); PARAMETER (e.g., Cells, Incubation, Reagent, etc.); VALUE; DESCRIPTION.
1; Cells; 5 uL; HepG2 cells, white solid-bottom tissue treated Greiner plate.
2; Incubation; 4 hrs; 37C, 95% humidity, 5% CO2.
3; Compounds; 23 nL; Kalypsis pin tool (Wako USA) equipped with a 1536-well pin head to transfer to the assay plates.
4; Incubation; 24 hrs; 37C, 95% humidity, 5% CO2.
5; Reagent; 1 uL; GF-AFC substrate.
6; Incubation; 30 min; 37C, 95% humidity, 5% CO2.
7; Read 1; Fluorescence; EnVision plate reader excitation 380 nm, emission 510 nm.
8; Reagent; 3 uL; CellTiter-Glo (Promega).
9; Centrifuge; 1000 RPM; 15 seconds.
10; Incubation; 30 min; room temperature.
11; Read 2; Luminescence; ViewLux plate reader.
NOTES (numbers refer to Sequence numbers above)
1. 5 uL of HepG2 cells at 2 x 10^5 cells/mL (1,000 cells/well) were dispensed into a 1536-well white solid-bottom tissue treated plate (Greiner Bio-One) using a Multidrop Combi dispenser (Thermo Scientific). This assay use both GF-AFC substrate and Cell-Titer Glo (CTG), measuring cellular protease activity and ATP content, respectively.
2. Plates were incubated at 37C, 95% humidity, and 5% CO2 for ~4 hours to allow for cell attachment.
3. Compounds were transferred (16 nL) via pintool (Wako Automation), for a final concentration range for most substances of 15.6 nM - 31.3 uM.
4. Plates were incubated for ~24 hours.
5. 1 uL addition of GF-AFC substrate (final concentration 25 uM; MP Biomedicals).
6. Plates were incubated at 37C, 95% humidity, and 5% CO2 for 30 minutes.
7. After incubation, plates were read for fluorescence intensity (Ex/Em = 380 nm/510 nm) on an EnVision detector (PerkinElmer, Shelton, Connecticut).
8. Once the detection for fluorescence was completed, plates were dispensed with 3 uL of CellTiter-Glo (Promega, Madison, WI).
9. Plates were centrifuged for 15 seconds at 1,000 RPM's.
10. Plates were incubated for 30 minutes at room temperature.
11. Plates were then read for luminescence intensity on a ViewLux detector.
Inglese J, Shamu CE and Guy RK, Reporting data from high throughput screening of small molecule libraries, Nature Chemical Biology, 2007, 3(8): 438-441. doi.org/10.1038/nchembio0807-438.

Compound	outcome
C=C[C@](C)(O)CCC=C(C)C	inactive
NC(Cc1c[nH]c2ccccc12)C(=O)O (stereo not given)	inactive
O=c1ccc2ccc(O)cc2o1	inactive
COc1ccc2ccc(=O)oc2c1	inactive

Target: Glutathione peroxidase 1 (Homo sapiens) (UniProt P07203)
Experiment: Primary qHTS Assay for Inhibitors of Recombinant Selenoprotein Glutathione Peroxidase 1 (GPX1) (AID 1845191); note: nearly all actives have a fitted effect of over 65% in size
Conditions: recombinant GPX1, GR-coupled NADPH fluorescence, 15 min; series mostly up to 48.8 µM
Procedure, shortened: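 10 nM GPX1 + cpd, 30 min RT; start w/ 1 mM GSH, 0.5 mM cumene hydroperoxide, 0.5 mM NADPH, 100 nM GR, 0.01% BSA; buffer 50 mM Tris-HCl pH 7.5, 2 mM EDTA, 150 mM NaCl; Fl 340/450, 0 & 15 min.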

Glutathione peroxidase 1 (Homo sapiens), sequence (P07203 whole entry, looked up): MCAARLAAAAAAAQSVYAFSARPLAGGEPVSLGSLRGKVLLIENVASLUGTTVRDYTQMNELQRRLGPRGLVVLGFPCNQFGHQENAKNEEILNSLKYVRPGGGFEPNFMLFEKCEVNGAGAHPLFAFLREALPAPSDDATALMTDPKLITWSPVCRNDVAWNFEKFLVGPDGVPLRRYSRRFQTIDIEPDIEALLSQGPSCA

Compound	outcome
Oc1ccc2c(c1)OCC1(O)Cc3cc(O)c(O)cc3C21 (stereo not given)	inactive
C[N+](C)(C)CC(O)CC(=O)O (stereo not given)	inactive
CN(C)CC/C=C1\c2ccccc2CSc2ccccc21	inactive
C#C[C@]1(O)CCC2C3CCC4=C(CCC(=O)C4)C3CC[C@@]21C (stereo not given in full)	inactive
CC(C)N1CCN(c2ccc(OC[C@@H]3CO[C@@](Cn4cncn4)(c4ccc(Cl)cc4Cl)O3)cc2)CC1	inactive
CC1(C)SC2C(NC(=O)Cc3ccccc3)C(=O)N2C1C(=O)O (stereo not given)	inactive
C=C(NC(=O)C(=C)NC(=O)c1csc(C2=NC3c4csc(n4)C4NC(=O)c5csc(n5)C(C(C)(O)C(C)O)NC(=O)C5CSC(=N5)C(=CC)NC(=O)C(C(C)O)NC(=O)c5csc(n5)C3(CC2)NC(=O)C(C)NC(=O)C(=C)NC(=O)C(C)NC(=O)C(C(C)CC)NC2C=Cc3c(C(C)O)cc(nc3C2O)C(=O)OC4C)n1)C(N)=O (stereo not given)	inactive
CC(C)(S)[C@H](N)C(=O)O	inactive [at 4.49 µM]
COc1cc2c(cc1OC)C1Cc3ccc(OC)c(OC)c3CN1CC2 (stereo not given)	inactive
CC12CC[C@@H]3c4ccc(OS(=O)(=O)O)cc4CC[C@H]3C1CCC2=O (stereo not given in full)	inactive
C[C@@H]1CCC[C@H](C)N1NC(=O)c1ccc(Cl)c(S(N)(=O)=O)c1	inactive
CN1C(CC(=O)c2ccccc2)CCCC1CC(O)c1ccccc1 (stereo not given)	inactive

Target: Phospholipid hydroperoxide glutathione peroxidase GPX4 (Homo sapiens) (UniProt P36969)
Experiment: Primary qHTS Assay for Inhibitors of Recombinant Selenoprotein Glutathione Peroxidase 4 (GPX4) (AID 1845192); note: nearly all actives have a fitted effect of over 65% in size
Conditions: recombinant GPX4, GR-coupled NADPH fluorescence, 15 min; series mostly up to 50 µM
Procedure, shortened: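 NADPH consumption, followed by fluorescence at 340/450 nm between 0 and 15 min, reports GPX4 activity via coupled glutathione reductase (100 nM). Enzyme 200 nM was pre-exposed to compound 30 min; 0.5 mM cumene hydroperoxide and 1 mM GSH served as substrates.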

Phospholipid hydroperoxide glutathione peroxidase GPX4 (Homo sapiens), sequence (P36969 whole entry, looked up): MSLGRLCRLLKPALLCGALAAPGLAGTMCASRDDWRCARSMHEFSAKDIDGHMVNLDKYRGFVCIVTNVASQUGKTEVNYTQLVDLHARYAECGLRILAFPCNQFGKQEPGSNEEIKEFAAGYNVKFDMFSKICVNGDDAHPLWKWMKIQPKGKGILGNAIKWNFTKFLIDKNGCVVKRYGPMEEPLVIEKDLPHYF

Compound	outcome
C[N+](C)(C)CC(O)CC(=O)O (stereo not given)	inactive
CN(C)CC/C=C1\c2ccccc2CSc2ccccc21	inactive
CC(C)N1CCN(c2ccc(OC[C@@H]3CO[C@@](Cn4cncn4)(c4ccc(Cl)cc4Cl)O3)cc2)CC1	inactive
CC1(C)SC2C(NC(=O)Cc3ccccc3)C(=O)N2C1C(=O)O (stereo not given)	inactive
CC(C)(S)[C@H](N)C(=O)O	inactive [at 4.52 µM]
CC12CC[C@@H]3c4ccc(OS(=O)(=O)O)cc4CC[C@H]3C1CCC2=O (stereo not given in full)	inactive
C[C@@H]1CCC[C@H](C)N1NC(=O)c1ccc(Cl)c(S(N)(=O)=O)c1	inactive
CN1C(CC(=O)c2ccccc2)CCCC1CC(O)c1ccccc1 (stereo not given)	inactive
O=C(Cc1cccs1)NC1C(=O)N2C(C(=O)[O-])=C(C[n+]3ccccc3)CSC12 (stereo not given)	inactive

Target: Cytochrome P450 3A4 (Homo sapiens) (UniProt P08684)
Experiment: qHTS for inhibitors of CYP3A4 against the NCATS DSHEA and TCM libraries (AID 1919971);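 note: inhibition lowers luminescence from luciferin made by CYP3A4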
Conditions: recombinant CYP3A4 enzyme activity, luminescence qHTS; series mostly up to 34.1 µM
Procedure, shortened: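 Read-out is luminescence after P450-Glo detection (30 min, RT). Before that: 15 min compound–enzyme preincubation, then 30-45 min reaction with 1x NADPH regeneration solution, substrate concentration isoform-specific.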

Cytochrome P450 3A4 (Homo sapiens), sequence (P08684 whole entry, looked up): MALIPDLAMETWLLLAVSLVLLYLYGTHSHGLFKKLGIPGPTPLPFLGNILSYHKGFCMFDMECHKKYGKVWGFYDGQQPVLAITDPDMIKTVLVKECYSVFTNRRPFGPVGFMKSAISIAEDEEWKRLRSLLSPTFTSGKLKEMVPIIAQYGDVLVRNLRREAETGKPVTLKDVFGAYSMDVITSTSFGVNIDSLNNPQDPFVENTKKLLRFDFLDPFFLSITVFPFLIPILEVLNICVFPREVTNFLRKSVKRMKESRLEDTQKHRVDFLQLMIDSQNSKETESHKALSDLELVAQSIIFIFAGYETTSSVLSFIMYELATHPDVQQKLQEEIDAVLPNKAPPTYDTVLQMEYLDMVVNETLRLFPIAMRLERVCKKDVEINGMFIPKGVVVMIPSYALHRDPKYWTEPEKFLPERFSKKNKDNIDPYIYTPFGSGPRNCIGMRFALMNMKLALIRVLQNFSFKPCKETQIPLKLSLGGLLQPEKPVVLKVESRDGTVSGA

Compound	outcome
C=C(C)[C@H]1CC=C(C)C(=O)C1	inactive
O=c1cc(-c2ccc(O)cc2)oc2cc(O[C@H]3OC(CO)C(O)C(O)C3O)cc(O)c12 (stereo not given in full)	inactive
O=C(/C=C/c1ccc(O)c(O)c1)OC(Cc1ccc(O)c(O)c1)C(=O)O (stereo not given)	inactive
NC(Cc1c[nH]c2ccccc12)C(=O)O (stereo not given)	inactive
COc1ccc2ccc(=O)oc2c1	inactive

From PubChem BioAssay (NCATS)
